CtBP-E1A blk: inhibitors of CtBP/E1A interaction; AID 651724; 340,000 compounds, 0.49% hits; activity change, % (no concentration beside the values); AlphaScreen GST-E1A/His-CtBP binding, 1536-well; hits give low values; in the data active = activity change below about -65%; inconclusive = mostly about -30% to -63%
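GST-E1A and His-tagged CtBP (125 nM each as 5X stock) were preincubated with pin-transferred compound for 2 h at 37 °C in the dark, then glutathione donor and nickel acceptor beads were added for 1 h before AlphaScreen reading.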
TrxR1 inh: inhibitors of rat thioredoxin reductase 1 | 390,000 compounds, 1% hits | recombinant rTrxR1, NADPH fluorescence consumption, selenite substrate | Potency, µM (top dose mostly 114 µM), inactives show at the top dose activity change, negative = inhibition, actives largely listed as inhibitors | O89049 | AID 588453; also: potency is read from the fitted curve at half-maximal effect; nearly all actives have a fitted effect of over 65% in size
Target sequence (O89049 whole entry, looked up): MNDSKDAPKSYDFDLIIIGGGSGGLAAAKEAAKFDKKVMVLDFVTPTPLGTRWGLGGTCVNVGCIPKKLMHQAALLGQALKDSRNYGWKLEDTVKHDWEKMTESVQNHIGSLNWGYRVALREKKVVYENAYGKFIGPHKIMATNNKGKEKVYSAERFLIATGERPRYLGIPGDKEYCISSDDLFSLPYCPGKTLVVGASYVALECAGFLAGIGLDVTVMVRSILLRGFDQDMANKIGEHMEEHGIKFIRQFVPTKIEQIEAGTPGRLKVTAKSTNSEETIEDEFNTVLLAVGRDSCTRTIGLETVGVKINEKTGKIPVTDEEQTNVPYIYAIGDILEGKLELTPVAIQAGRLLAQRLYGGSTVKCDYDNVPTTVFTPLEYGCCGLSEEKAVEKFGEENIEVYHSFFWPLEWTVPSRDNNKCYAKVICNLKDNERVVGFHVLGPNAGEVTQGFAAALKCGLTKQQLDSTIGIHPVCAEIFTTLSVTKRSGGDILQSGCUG
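Rat TrxR1 (90 nM in the dispensed reagent) was pre-reduced with 400 uM NADPH for 5 min at room temperature, then incubated with compound for 15 min. After 400 uM selenite was added, NADPH fluorescence (Ex 340/Em 450 nm) was followed for 8 min.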
TrxR1 substrate: is turned over as a substrate by rat TrxR1. purified TrxR1 substrate turnover, NADPH consumption readout. Potency, µM (doses to about 114 µM), inactives show at the top dose activity change, negative = substrate turnover. O89049. 390,000 compounds, 0.01% hits. AID 588456; also: potency is read from the fitted curve at half-maximal effect; nearly all actives have a fitted effect of over 50% in size
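Rat TrxR1, dispensed at 90 nM, was prereduced with 400 uM NADPH (final) for 5 min at ~22 deg C, then incubated with compound 15 min before 400 uM selenite. A first-read NADPH fluorescence drop versus no-compound background flagged substrates.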
Eya2 phos inh: inhibitors of human Eya2 phosphatase activity. O00167. recombinant Eya2, OMFP fluorescence dephosphorylation (OMFP is methylfluorescein phosphate). Potency, µM (top dose mostly 76.9 µM), without a hit: at the top dose activity, negative = inhibition, hits mostly inhibitors. 330,000 compounds, 0.006% hits. AID 488837; also: potency is read from the fitted curve at half-maximal effect
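Eya2 (0.2 uM) preincubated 10 min at ambient with compound, then OMFP substrate added at 50 uM; 10 min reaction in 50 mM HEPES pH 7.5, 50 mM NaCl, 5 uM MgCl2, 0.05% BSA, 1 mM DTT. Fluorescence read at Ex 485/Em 525 nm.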
Six1-Eya2 inh: blocks human Six1 binding to Eya2; Q15475+O00167; AID 651725; AlphaScreen GST-Six1/His-Eya2 binding, biochemical; hits give low values; 360,000 compounds, 0.56% hits; activity change, % (no concentration beside the values); in the data active = activity change below about -65%; inconclusive = mostly about -30% to -63%
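GST-Six1 + His-Eya2 (5X stock: 250/500 nM); Tris pH 8.0, 300 mM NaCl, 0.05% BSA, 0.02% Tween 20; GSH donor/Ni acceptor beads; 1 h 37 °C dark; AlphaScreen readout.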
GALK inhibitor: blocks human galactokinase activity; Potency, µM (top dose mostly 57.5 µM), without a hit: top-dose activity change, negative = inhibition, actives largely listed as inhibitors; Purified GALK, Kinase-Glo residual ATP luminescence; 270,000 compounds, 0.007% hits; P51570; also: potency is read from the fitted curve at half-maximal effect
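Luminescence from leftover ATP (Ultra-Glo luciferase/luciferin) served as read-out after a 1 h room-temperature reaction of 5 nM GALK with 35 uM ATP and 100 uM galactose.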
Numbers without * were called inactive; ? = inconclusive; · = no result given; [ ] = dose if it differs, or a comment. A selection: hits, their analogues and other compounds. The true share with any hit is near 1.5%. Unless noted, calls follow the shape of the dose curve; as a rule, active = well fitted curve in the direction sought with a large enough effect; inconclusive = small, poorly fitted or top-dose-only effect, or another doubt; inactive = no such curve, though single readings can be large; an effect the other way counts as inactive or inconclusive. % is scaled to controls: 0 for no effect and ±100 for the full control effect.

SMILES	CtBP-E1A blk	TrxR1 inh	TrxR1 substrate	Eya2 phos inh	Six1-Eya2 inh	GALK inhibitor
Cc1ccc(CS(=O)(=O)c2ccc(C(=O)N3CCCCC3)cc2[N+](=O)[O-])cc1	-4	-52%	12%[57.1 µM]	0%	1	2%
CC(/C=N/Nc1nnc(C)c(=O)[nH]1)=C\c1ccccc1	9	14%	1%	-19%	-7	0%
Cc1cc(C)cc(NC(=O)N2CCC(C(N)=O)(N3CCCCC3)CC2)c1	·	-17%	-12%	·	·	·
Cc1ccc(CNc2ncnc3nc[nH]c23)cc1	·	18%	4%	·	·	·
Nc1nc(-c2ccccc2)c(CCCOc2ccc(NC(=O)CBr)cc2)c(=O)[nH]1	3	45µM*	-5%	·	-4	·
NC(c1csc(Nc2ccccn2)n1)c1ccccc1Cl (stereo not given)	-91*	·	·	·	-79*	·
COc1ccc(C(O)(CCc2ccccc2)CCN2CCCCC2)cc1 (stereo not given)	4	8.9µM*	7%[57.1 µM]	-4%	5	-1%
Cc1ccc(-c2cc(NC(=O)CCl)n(-c3ccccc3)n2)cc1	4	35µM*	2%	3%	1	0%
O=Nc1c(-c2c(O)[nH]c3cc(Br)ccc23)[nH]c2ccccc12	?	6%[57.1 µM]	5%[57.1 µM]	-11%	-71*	·
NC(CCc1ccccc1)c1csc(Nc2ccc(C(=O)NCCCO)cn2)n1 (stereo not given)	-69*	·	·	·	?	·
Cc1nn(C(=O)c2cccc([N+](=O)[O-])c2C)c(C)c1S(=O)(=O)N1CCOCC1	·	-9%[57.1 µM]	1%[57.1 µM]	·	·	·
Cc1ccc(C2Nc3cccc4cccc(c34)N2)s1	1	22µM*	-8%	-13%	-4	0%
CC(=O)c1ccc2noc(-c3ccc(C)cc3)c2c1	17	7.1µM*	8%	1%	2	-1%
COC(=O)c1cn[nH]c1NC(=S)Nc1ccc(C)cc1Cl	4	?	5%	-8%	1	2%
Cc1sc2ncnc(N/N=C/c3cccc(O)c3)c2c1C	-24	-9%[57.1 µM]	2%[57.1 µM]	-5%	?	0%
O=C(CSc1nccn1Cc1ccccc1)NCc1ccccc1Cl	·	13%[57.1 µM]	-1%[57.1 µM]	·	·	·
Cc1ccc(C)c(N2CCN(c3c(CN4CCCC4)c(=O)oc4ccccc34)CC2)c1	·	1%	-2%	·	·	·
CCOC(=O)COc1c(Cl)cc(/C=C2\N=C(C)OC2=O)cc1OC	6	14µM*	8%[57.1 µM]	·	22	·
COc1cc(NC(=O)C2CCCN(S(=O)(=O)c3ccc4c(c3)CCCN4C(C)=O)C2)cc(OC)c1 (stereo not given)	-65*	13%	-5%	-1%	?	7%
CC(/C=C/c1ccco1)=N\NC(=O)C(O)c1ccccc1 (stereo not given)	·	18µM*	-13%	1%	-4	1%
COc1cc(Nc2ccccc2Cl)c([N+](=O)[O-])nc1[N+](=O)[O-]	-6	0.4µM*	-4%[57.1 µM]	25%	-17	1%
Brc1ccc(C2Nc3cccc4cccc(c34)N2)cc1	-1	?	-9%	·	-5	·
Nc1nnnn1/N=C/c1cc(Br)ccc1O	-94*	30%[57.1 µM]	-6%	·	-92*	·
O=C(NNC1=C(C(=O)C(F)(F)F)CCC1)c1ccccc1O	-13	-22%	-11%	-22%	-9	1%
CCOC(=O)c1sc2nc(-c3ccco3)c3c(c2c1N)CC(C)(C)OC3	17	7.9µM*	-6%	3%	-22	1%
SMILES	CtBP-E1A blk	TrxR1 inh	TrxR1 substrate	Eya2 phos inh	Six1-Eya2 inh	GALK inhibitor
CN1CCN(C(c2ccccc2)c2ccccc2)CC1	-16	-6%	-6%	16%	3	·
Cc1ccc(NCc2ccc(O)c3ncccc23)cc1C	-80*	2µM*	5%	-7%	-69*	0%
Cc1ccc(C2=NN=C(NC(=O)CSc3nnc4c5ccccc5n(C)c4n3)SC2)cc1	?	18%[57.1 µM]	-13%	13%	-72*	·
C=CCn1c(SCC)nc2ccccc2c1=O	·	8%	-3%	·	·	·
O=C(O)c1ccc(CSc2nc3ccccc3c(=O)n2-c2ccccc2)cc1	·	11%	2%	3%	1	-6%
S=C(NCCCc1cnc[nH]1)NCCCN(Cc1ccc(Cl)cc1)c1ccc(-c2ccccc2)cn1	·	89µM*	-3%	·	·	·
O=[N+]([O-])c1ccc(O)c(/C=N/NC2=NS(=O)(=O)c3ccccc32)c1	-70*	-17%	-21%	-20%	-70*	-2%
CCCS(=O)(=O)c1nc(S(=O)(=O)c2ccc(C)cc2)c(NCc2ccccn2)s1	5	20µM*	1%	-6%	-9	1%
CN(C)c1ccc(C(=O)Nc2sc(Nc3ccccc3)nc2C(N)=O)cc1	·	-9%[57.1 µM]	3%[57.1 µM]	·	·	·
CCCCn1cnc2c(SCc3ccc([N+](=O)[O-])cc3)nc(N)nc21	3	5%	-4%	·	0	·
CC1CCN(c2ccccc2NC(=S)NC(=O)c2ccc(-c3cccc([N+](=O)[O-])c3)o2)CC1	-3	-23%	-5%	-16%	1	0%
CCCC(=O)NC(c1ccc(OC)cc1)c1ccc2cccnc2c1O (stereo not given)	-88*	23%[57.1 µM]	14%[57.1 µM]	1%	-90*	3%
CC(=O)Nc1ccc(S(=O)(=O)Nc2nc3ccccc3nc2Nc2ccc(C(=O)O)c(O)c2)cc1	?	79µM*	-23%	6%	?	·
O=C(O)c1cccc(Nc2cc(Cl)c3nonc3c2[N+](=O)[O-])c1	·	1.4µM*	-17%	11%	?	0%

Screens: PubChem BioAssay, National Center for Advancing Translational Sciences (NCATS)
